Results taken from the supplement of paper PMC8728848.
The full list was thinned out, with the strongest signals kept by preference.

Columns and labels:
Test in all cases: glycan array binding signal (z-score within array); higher = stronger binding
Settings in all cases: glycan notation: IUPAC condensed, linker removed
Fuc(a1-2)Gal(b1-3)GalNAc = molecular target: Fuc(a1-2)Gal(b1-3)GalNAc
Method in brief: (§1)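 From the Consortium for Functional Glycomics database, 3228 arrays were curated, keeping only those whose protein sequence was available. Binding is given as a within-array Z-score averaged across arrays sharing a protein sequence and across linkers. Negative Z-scores can be read as non-binding.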

[1] = molecular target: Fuc(a1-2)Gal(b1-3)GalNAc(b1-4)[Neu5Ac(a2-3)]Gal(b1-4)Glc
Method in brief: as §1

[2] = molecular target: Fuc(a1-2)Gal(b1-4)[Fuc(a1-3)]GlcNAc
Method in brief: as §1

[3] = molecular target: Fuc(a1-2)Gal(b1-4)[Fuc(a1-3)]GlcNAc(b1-3)Gal(b1-4)[Fuc(a1-3)]GlcNAc
Method in brief: as §1

[4] = molecular target: Fuc(a1-2)Gal(b1-4)[Fuc(a1-3)]GlcNAc(b1-3)Gal(b1-4)[Fuc(a1-3)]GlcNAc(b1-3)Gal(b1-4)[Fuc(a1-3)]GlcNAc
Method in brief: as §1

Fuc(b1-3)GlcNAc = molecular target: Fuc(b1-3)GlcNAc
Method in brief: as §1

Gal(a1-3)Gal = molecular target: Gal(a1-3)Gal
Method in brief: as §1

Gal(b1-4)Glc6S = molecular target: Gal(b1-4)Glc6S
Method in brief: as §1

Gal3S(b1-4)GlcNAc6S = molecular target: Gal3S(b1-4)GlcNAc6S
Method in brief: as §1

Gal3S6S(b1-4)GlcNAc = molecular target: Gal3S6S(b1-4)GlcNAc
Method in brief: as §1

Gal3S6S(b1-4)GlcNAc6S = molecular target: Gal3S6S(b1-4)GlcNAc6S
Method in brief: as §1

Gal6S(b1-4)Glc6S = molecular target: Gal6S(b1-4)Glc6S
Method in brief: as §1

GalNAc(a1-3)GalNAc = molecular target: GalNAc(a1-3)GalNAc
Method in brief: as §1

GalNAc(b1-4)GlcNAc = molecular target: GalNAc(b1-4)GlcNAc
Method in brief: as §1

[5] = molecular target: Neu5Ac(a2-3)Gal(b1-3)GlcNAc
Method in brief: as §1

Neu5Ac(a2-3)GalNAc = molecular target: Neu5Ac(a2-3)GalNAc
Method in brief: as §1

[6] = molecular target: Neu5Gc(a2-3)Gal(b1-4)[Fuc(a1-3)]GlcNAc
Method in brief: as §1

B1: MIG/CXCL9 (Homo sapiens) (protein)
chain: TPVVRKGRCSCISTNQGTIHLQSLKDLKQFAPSPSCEKIEIIIATLKNGVQTCLNPDSADVKELIKKTEKQVSQKKKQKNGKKHQKKKVLKVRKSQRSRQKKTT
Fuc(a1-2)Gal(b1-3)GalNAc
  glycan array binding signal (z-score): -0.29
[1]
  glycan array binding signal (z-score): -0.193
[2]
  glycan array binding signal (z-score): -0.26
[3]
  glycan array binding signal (z-score): -0.383
[4]
  glycan array binding signal (z-score): -0.37
Fuc(b1-3)GlcNAc
  glycan array binding signal (z-score): -0.209
Gal(a1-3)Gal
  glycan array binding signal (z-score): -0.114
Gal(b1-4)Glc6S
  glycan array binding signal (z-score): 0.015
Gal3S(b1-4)GlcNAc6S
  glycan array binding signal (z-score): 2.28
Gal3S6S(b1-4)GlcNAc
  glycan array binding signal (z-score): 2.35
Gal3S6S(b1-4)GlcNAc6S
  glycan array binding signal (z-score): 5.28
Gal6S(b1-4)Glc6S
  glycan array binding signal (z-score): 2.35
GalNAc(a1-3)GalNAc
  glycan array binding signal (z-score): 0.274
GalNAc(b1-4)GlcNAc
  glycan array binding signal (z-score): -0.358
[5]
  glycan array binding signal (z-score): -0.037
Neu5Ac(a2-3)GalNAc
  glycan array binding signal (z-score): -0.254
[6]
  glycan array binding signal (z-score): -0.288
